Results filed as inconclusive are left out. Unmarked numbers belong to inactive results. Calls follow the shape of the full dose curve.

The nature of the assay: qHTS for Inhibitors of Cell Surface uPA Generation: Wild-type Protective Antigen (WT-PrAg) Counterscreen for Cherry-picked Compounds. Also: 0% is about no effect. The conditions noted are these: cells, WT protective antigen toxicity counterscreen; series mostly up to 115 µM; activity (protection): at the top concentration. (In general: Quantitative high-throughput screening tests each substance at several concentrations.)
Turning to `CC1CCCC(NC(=O)CNC(=S)N(Cc2ccccc2)Cc2cccs2)C1C` (centres undefined), the “activity (protection)” value is -1.4%. With `COc1ccc(N2CCN(S(=O)(=O)c3ccc4c(c3)NC(=O)CS4)CC2)cc1` the figure was -0.171%; with `Cc1c([N+](=O)[O-])c2ccc(O)cc2n1-c1ccccc1`, 11.1%; with `O=C(NCc1ccccn1)C1CCN(C(=O)c2cc3sccc3n2Cc2ccc(F)cc2)CC1`, -1.98%.

Regarding `CCC1(C)NC(=O)N(CC(=O)Nc2sc3c(c2C(N)=O)CCC3)C1=O` (centres undefined), the “activity (protection)” value was 6.41%.

With `CCOC(=O)Oc1c(OC)cc(C(=O)O[C@@H]2C[C@@H]3CN4CCc5c([nH]c6cc(OC)ccc56)[C@H]4C[C@@H]3[C@H](C(=O)OC)[C@H]2OC)cc1OC`, the “activity (protection)” value is -0.0981%. With `CC(=O)NS(=O)(=O)c1ccc(NC(=O)c2cccc(OCc3c(C)noc3C)c2)cc1` the figure was 0.921%; with `Cn1c(SCC(=O)NNC(=O)c2ccc(Br)cc2)nnc1-c1cccnc1`, -1.04%. For the compound `CCOc1cc(S(=O)(=O)NC2CC(C)(C)NC(C)(C)C2)ccc1Cl`, the “activity (protection)” value was 0.451%.

`COc1ccc2[nH]cc(S(=O)(=O)c3ccc(C(C)C)cc3)c(=O)c2c1`: the “activity (protection)” value was 0.533%. As for `NC(=O)CC[C@H](NC(=O)c1ccc(F)cc1)C(=O)OCC(=O)Nc1c(F)c(F)c(F)c(F)c1F`, the “activity (protection)” value is -0.726%.

`Cc1ccc(-n2cccc2C(=O)NS(=O)(=O)c2ccc(C)cc2)cc1`: the “activity (protection)” value is -0.321%. For `Cc1cc(C)c(S(=O)(=O)N2CCCOC2CNC(=O)C(=O)NCc2cccs2)c(C)c1` (centres undefined), the “activity (protection)” value was -0.312%. For `CCc1nnc(NC(=O)CSc2nnnn2-c2cccc(C(C)=O)c2)s1` the value was -0.331%; for `COCCOc1ccc(C(F)(F)F)cc1NC(=O)COC(=O)Cc1c[nH]c2ccccc12`, -0.946%.

As for `CCOC(=O)C1=CC[C@@H](c2cc3ccc(OC)cc3n2C)N(S(=O)(=O)c2ccc(C)cc2)[C@H]1C(=O)OCC`, the “activity (protection)” value is -1.05%. For `CCOC(=O)CN1C(=O)N[C@@H](c2ccco2)C(C(=O)OC)=C1C` the value was -1.93%; for `COc1ccc(C(C(=O)NC2CCCC2)N(C(=O)c2ccoc2C)c2ccc(C)c(C)c2)cc1` (centres undefined), -1.73%; for `Cc1cc2[nH]c(=O)c(=O)[nH]c2cc1S(=O)(=O)NC1CCC(C)CC1` (centres undefined), -0.438%. With `COc1ccc(Cc2nnc(NC(=O)Nc3ccc(F)cc3)s2)cc1` the figure was 6.85%; with `Cc1ccc(-n2ncc(C(=O)NC3CC3)c2C2CCN(C(=O)OC(C)(C)C)CC2)cc1`, 1.41%. Consider `O=C(/C=C/c1cccc(F)c1)Nc1cc(S(=O)(=O)N2CCOCC2)ccc1Cl`, for which the “activity (protection)” value is -1.99%. For `Cc1cccn2c(CNCC(C)Oc3cccnc3)c(C(=O)N3CCOCC3)nc12` (centres undefined) the value was -1.09%; for `COCC(=O)N1CCC(n2nccc2NC(=O)c2ccccc2OC)CC1`, -1.49%; for `O=[N+]([O-])c1cccc(-c2noc(-c3cccs3)n2)c1`, 3.04%. With `COC(=O)COc1cc2ccccc2cc1C(=O)Nc1ccccc1` the figure was -0.212%; with `Cc1nc2nc(C)c(NS(=O)(=O)c3ccc(Cl)cc3)c(=O)n2[nH]1`, 2.63%. For `COCCNS(=O)(=O)c1cc(OC)c(C)cc1C` the value was 1.58%. Take `COc1cc(C2/C(=C(\O)c3ccc4c(c3)CC(C)O4)C(=O)C(=O)N2CC2CCCO2)cc(OC)c1OC` (centres undefined): the “activity (protection)” value is -0.464%. With `CN(C(=O)c1ccccc1C(=O)OCC(=O)NCc1ccccc1)C1CCCCC1` the figure was -0.653%; with `C[C@H](CO)N1C[C@H](C)[C@@H](CN(C)C(=O)Nc2ccccc2)Oc2ccc(NC(=O)Cn3cnnn3)cc2C1=O`, -0.0378%. For `C[C@@H]1O[C@@H](O[C@@H]2C(=O)c3c(O)cc(O)cc3O[C@H]2c2ccc(O)c(O)c2)[C@H](O)[C@H](O)[C@H]1O` the value was -0.724%; for `COc1cc(CNCc2ccc3c(c2)OCO3)c([N+](=O)[O-])cc1OC`, 0.0004%. With `COc1ccc(/C(N)=N/OC(=O)Cc2ccccc2OC)cc1`, the “activity (protection)” value is 0.289%. For the compound `Cc1oc(-c2ccccc2F)nc1CS(=O)(=O)CC(=O)NC1CCCC(C)C1C` (centres undefined), the “activity (protection)” value was 0.318%. Take `CC(C)(C)OC(=O)N(Cc1ccccc1)Cc1ccccc1OCc1cccc(NC(=O)C2CC2)c1`: the “activity (protection)” value was -1.87%. For `Cn1c(CN2CCCC2)nc2cc(NC(=O)COc3ccccc3)ccc21`, the “activity (protection)” value was -1.34%. `CCOc1cc(C(=S)N2CCOCC2)ccc1OC(=O)c1cccc(C)c1`: the “activity (protection)” value is -2.03%. With `CC(C)CCN1C(=O)c2ccc(-c3nc4ccccc4c(=O)o3)cc2C1=O` the figure was -0.862%.

These data come from PubChem BioAssay AID720518 (National Center for Advancing Translational Sciences (NCATS), 2013).
